# MCL1 BIM primary: inhibitors of MCL1 binding to BIM-BH3, primary screen, biochemical, fluorescence polarization | Induced myeloid leukemia cell differentiation protein Mcl-1 (Homo sapiens), Q07820 | GST-MCL1 / FITC-Bim-BH3 fluorescence polarization | inhibition, % at 10.9 µM | 320,000 tested, 0.68% active | AID 2057, 2009;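 active = inhibition above the mean inhibition of all tested compounds plus 3 SD, set per campaign, cut at about 40% in these data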;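 note: 0% = DMSO wells and 100% = unlabeled Bim-BH3 peptide control; higher means more loss of mP so more displacement of Bim peptide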
# Target sequence (Q07820 whole entry, looked up): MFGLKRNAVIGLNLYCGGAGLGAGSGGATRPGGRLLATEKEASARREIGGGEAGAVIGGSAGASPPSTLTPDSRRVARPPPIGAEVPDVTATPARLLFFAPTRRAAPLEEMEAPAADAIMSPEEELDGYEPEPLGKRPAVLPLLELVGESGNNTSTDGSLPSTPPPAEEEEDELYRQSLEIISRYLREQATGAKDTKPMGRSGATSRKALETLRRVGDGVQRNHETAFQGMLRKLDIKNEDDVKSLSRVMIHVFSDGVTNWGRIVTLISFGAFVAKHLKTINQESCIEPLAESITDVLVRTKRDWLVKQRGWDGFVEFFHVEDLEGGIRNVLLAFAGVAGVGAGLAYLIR
# 14-3-3 Bad inh: inhibitors of 14-3-3 zeta/Bad binding, primary screen, biochemical, TR-FRET, bovine 14-3-3 zeta | 14-3-3 protein zeta/delta (Bos taurus), P63103 | TR-FRET 14-3-3zeta/Dy647-pBad peptide displacement, 1 h | inhibition, % at 21.7 µM | 220,000 tested, 0.71% active;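 active = inhibition above about 70%, limit read from the data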;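 note: 0% = full 14-3-3 plus peptide FRET controls and 100% = background without 14-3-3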
# Mcl1 Noxa PPI: Mcl-1/Noxa binding inhibitors, primary screen, biochemical, TR-FRET, 1536-well | TR-FRET Mcl-1/Noxa peptide binding, 2 h | inhibition, % at 21.7 µM | 220,000 tested, 1.5% active | AID 1022, 2008;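 active = compounds that cut the protein-peptide binding signal by more than 50% relative to plate controls in a single-dose test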;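 note: His-tagged Mcl-1 with rhodamine Noxa BH3 peptide and terbium anti-His antibody; 0% = Mcl-1 plus Noxa peptide wells and 100% = peptide-only wells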
# Mcl1 Bid PPI: Mcl-1/Bid binding inhibitors, primary screen, biochemical, TR-FRET, 1536-well; inhibition, % at 21.7 µM; 220,000 tested, 0.97% active; TR-FRET Mcl-1/Bid-Dy647 peptide binding; Induced myeloid leukemia cell differentiation protein Mcl-1 (Homo sapiens), Q07820;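 active = compounds that cut the binding signal by more than half at the single screening dose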;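 note: His-tagged Mcl-1 with europium anti-His antibody binding Bid BH3 peptide; 0% = Mcl-1 plus peptide wells and 100% = peptide-only wells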
# eIF4E 4G PPI: eIF4E–eIF4G protein interaction inhibitors, primary screen, biochemical, uHTS, TR-FRET, eIF4GI fragment; Eukaryotic translation initiation factor 4E (Mus musculus) + Eukaryotic translation …; TR-FRET eIF4E-eIF4GI(517-606) binding, 2 h; inhibition, % at 21.7 µM; 220,000 tested, 0.37% active; AID 782, 2007;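 active = inhibition above about 30%, limit read from the data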;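 note: 0% = full FRET control wells and 100% = background wells lacking eIF4GI fragment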
# Bim-Mcl-1: inhibitors of Bim peptide binding to Mcl-1, primary screen, biochemical, bead-based flow cytometry, multiplex | Bim peptide-Mcl-1 binding | AID 1009, 2008 | Induced myeloid leukemia cell differentiation protein Mcl-1 (Homo sapiens), Q07820 | inhibition, % at 10 µM | 190,000 tested, 0.1% active; in the data active = inhibition above about 40%;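 note: 0% = no compound tracer wells and 100% = peptide blocker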
# Bcl-xL conf: Bcl-xL inhibitors blocking Bim BH3 binding, confirmation, counter-screen for MCL1 inhibitor project, biochemical, fluorescence polarization. GST-Bcl-xL / FITC-Bim BH3 peptide FP binding. AID 2166, 2009. 1,700 tested, 54% active. inhibition, % at 10.9 µM. shares compounds with MCL1 BIM primary;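 active = inhibition above a cutoff equal to the mean inhibition of all tested compounds plus 3 SD, cut at about 30% in these data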;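 note: 0% = DMSO wells and 100% = unlabeled Bim BH3 control peptide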
# MCL1 inh confirm: inhibitors of MCL1 binding to BIM-BH3, confirmation, biochemical, fluorescence polarization, triplicate | shares compounds with MCL1 BIM primary | AID 2168, 2009 | GST-MCL1 / FITC-Bim-BH3 fluorescence polarization | inhibition, % at 10.9 µM | 1,700 tested, 61% active;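 active = inhibition above the average of all tested compounds plus 3 SD, cut at about 40% in these data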;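 note: 0% = DMSO wells and 100% = unlabeled Bim-BH3 control peptide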
# Starred values were filed as active, the others as inactive; i = inactive; . = no result given; + = active, no number; [ ] = remark or other dose. This is a sample that favours compounds with a hit; in the whole collection about 2.6% have one here.
SMILES,MCL1 BIM primary,14-3-3 Bad inh,Mcl1 Noxa PPI,Mcl1 Bid PPI,eIF4E 4G PPI,Bim-Mcl-1,Bcl-xL conf,MCL1 inh confirm
Cc1ccn2c(NC(=O)c3ccccc3)c(-c3ccccc3)nc2c1,-4,.,.,.,.,.,.,.
CN(C)/C=C1\SC(=S)N(c2ccc(Br)cc2)C1=O,176*,4,29,-28,3,.,+,+
C/C(=C\c1ccco1)C1C(C#N)=C(N)Oc2n[nH]c(-c3ccc(C)cc3)c21 (configuration not stated),-3,0,34,-47,-4,0,.,.
Cc1ccc(C)c(C(=O)OCC(=O)Nc2cccc(S(=O)(=O)N3CCCCC3)c2)c1,2,.,.,.,.,.,.,.
O=C(C[n+]1cc(Br)cc2ccccc21)c1ccc(Cl)cc1,86*,.,.,.,.,.,23,35
CCOC(=O)c1c(NC(=O)CC(C)C)sc(C(C)=O)c1C,8,-8,-20,6,-4,.,.,.
CC(=O)n1c(C=Nc2ccc(Cl)cc2)c(O)c2ccccc21,59*,1,-16,-38,5,.,154*,185*
CC(=O)N1CCN(c2nc(CC(C)C)c3c(c2C#N)CCC3)CC1,+,3,11,-10,6,0,19,30
C=CCOc1ccc2ccccc2c1CNCCCN1CCOCC1,6,61,18,0,-4,0,.,.
O=C(O)c1ccc(Cl)c2c1C1C=CCC1C(c1ccccn1)N2 (configuration not stated),115*,21,89*,56*,10,5,58*,82*
CC(=O)OCCCNc1cc(SCc2ccco2)c2nonc2c1[N+](=O)[O-],45*,5,41,-33,0,0,29,46*
COc1cccc(-c2nn(C)c3sc(C(=O)NCc4ccc5c(c4)OCO5)cc23)c1,4,-2,-16,-9,-2,0,.,.
COc1ccccc1C(=O)NCCC(=O)NCc1ccncc1,-2,.,.,.,.,.,.,.
O=C(CNC(=O)c1sc2ccccc2c1Cl)NC1CC1,9,.,.,.,.,.,.,.
CN1CC=C2C(C#N)=C(N)C(C#N)(C#N)[C@H](c3cccc(Cl)c3)C2C1 (some centres not stated),115*,-13,13,-34,1,-2,31*,36
CC(C)NC(=NCc1ccc(Cl)cc1Cl)Nc1ccccc1,9,.,.,.,.,.,.,.
Cn1c(C2CCCCC2)nc2c1c(=O)[nH]c(=O)n2Cc1ccccc1,-1,-13,9,-40,1,-2,.,.
Oc1[nH]c2ccc(Br)cc2c1N=Nc1ccc(F)cc1,+,.,.,.,.,.,143*,198*
N#CC1=C(N)C(C#N)(C#N)C(c2ccc[nH]2)C2CCCC=C12 (configuration not stated),72*,0,9,-23,-4,0,39*,27
CSCc1ccc(C(=O)NC2CC(C)(C)Cc3c2cnn3-c2ccc(F)cc2)o1 (configuration not stated),6,.,.,.,.,.,.,.
COc1cccc2c(SCC(=O)N/N=C/c3ccc(O)c(O)c3)cc(C)nc12,43*,4,64*,-16,6,10,36*,72*
c1ccc2cc3[nH]c(CN4CCOCC4)nc3cc2c1,-2,1,10,-1,-1,-3,.,.

# Screening results: PubChem BioAssay, several laboratories
